Compound activity: PubChem, several laboratories
Only some compounds are listed: those with a hit (about 3.5% of all), similar ones and a draw of the others.
HSP90 refold inh: blocks HSP90-mediated luciferase refolding in reticulocyte lysate; inhibition, % at 5.6 µM; Rabbit reticulocyte lysate, luciferase refolding luminescence, 3 h; actives 0.91% (n = 290,000); AID 1789;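 active = inhibition above the screen-wide mean plus 3 SD, computed separately per campaign, cut at about 16% in these data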;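 note: 0% = DMSO wells and 100% = 60 µM geldanamycin wells; inhibitors lower the luminescence because luciferase stays unfolded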
Platelet DG rel: modulates dense granule release in human platelets | human platelet-rich plasma, SFLLRN dense granule ATP release, luminescence | inhibition, %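 (compounds screened at 7.5 µM in platelet-rich plasma)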 | actives 0.22% (n = 300,000) | AID 1663;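 active = mean replicate score, as percent of positive control, at or above 50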
C8 TRAIL sens: caspase-8 TRAIL sensitization; NB7+C8 cells + TRAIL, ATPlite viability luminescence; inhibition (viability loss, TRAIL sensitization), % at 10 µM; actives 1% (n = 360,000);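 active = compounds causing at least 50% loss of cell viability in the single-dose screen, relative to plate controls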
PPC-1+TRAIL kill: kills PPC-1 cancer cells in the presence of TRAIL. PPC-1 cells + TRAIL, ATPLite viability luminescence. actives 0.41% (n = 220,000). cell killing (% activity), % at 4 µM or 5 µM;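 active = cell killing above 50% in the first pass at 4 µM, then a duplicate retest at 5 µM averaging 50% or more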;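 note: plate controls were cells with TRAIL plus DMSO for no effect and medium-only wells lacking cells for full effect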
TWEAK Fn14 block: TWEAK-Fn14 signaling inhibition. inhibition, % at 10 µM. TWEAK-stimulated Fn14 reporter cells, luciferase luminescence, 8 h. actives 2% (n = 360,000); in the data active = inhibition above about 50%
TROY signal inh: inhibitors of TROY-dependent NF-kB signaling. inhibition, % at 10 µM. Q293 LMP1-TROYcd NF-kB luciferase reporter, 4 h. actives 0.98% (n = 360,000);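 active = compounds whose plate-normalised and pattern-corrected inhibition of the luciferase reporter signal at the single screening dose is 50% or more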
PPC-1 tox: PPC-1 cell cytotoxicity; shares compounds with PPC-1+TRAIL kill; PPC-1 viability, ATPlite luminescence, overnight; cytotoxicity, % at 5 µM; actives 50% (n = 1,200);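 active = reconfirmed compounds whose average cytotoxicity reaches 50% or more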;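 note: 0% = DMSO-treated cells and 100% = wells holding medium but no cells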
HSP90 confirm: HSP90 inhibition, confirmation assay. shares compounds with HSP90 refold inh. rabbit reticulocyte lysate, luciferase refolding luminescence, 3 h. inhibition, % at 5.9 µM. actives 64% (n = 2,300). AID 1846; in the data active = inhibition above about 18%;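 note: 0% = vehicle wells and 100% = reference inhibitor wells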
FLuc counter: firefly luciferase inhibition, HSP90 counter-screen; shares compounds with HSP90 refold inh; purified native firefly luciferase, luminescence; inhibition, % at 5.9 µM; actives 48% (n = 2,300);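 active = inhibition above the mean inhibition of all tested sample wells plus 3 SD, cut at about 10% in these data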;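 note: 0% = DMSO with luciferase and 100% = wells lacking luciferase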
Target sequence (P08659 whole entry, looked up): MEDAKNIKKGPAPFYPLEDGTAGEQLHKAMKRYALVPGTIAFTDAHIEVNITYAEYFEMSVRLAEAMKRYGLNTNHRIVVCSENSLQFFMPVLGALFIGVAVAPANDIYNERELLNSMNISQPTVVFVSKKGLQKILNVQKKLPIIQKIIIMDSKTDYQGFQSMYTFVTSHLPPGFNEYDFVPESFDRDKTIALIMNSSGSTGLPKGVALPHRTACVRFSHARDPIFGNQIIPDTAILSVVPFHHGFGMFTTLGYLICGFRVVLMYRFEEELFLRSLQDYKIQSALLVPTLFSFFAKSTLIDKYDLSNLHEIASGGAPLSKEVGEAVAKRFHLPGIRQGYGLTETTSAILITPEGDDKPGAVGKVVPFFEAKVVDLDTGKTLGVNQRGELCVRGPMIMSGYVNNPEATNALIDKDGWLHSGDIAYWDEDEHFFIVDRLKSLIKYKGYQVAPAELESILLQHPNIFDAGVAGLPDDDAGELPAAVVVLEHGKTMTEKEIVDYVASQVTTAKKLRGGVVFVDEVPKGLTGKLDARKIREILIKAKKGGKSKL
* hit, by the source's call; ? = inconclusive; . = no result shown.

SMILES	HSP90 refold inh	Platelet DG rel	C8 TRAIL sens	PPC-1+TRAIL kill	TWEAK Fn14 block	TROY signal inh	HSP90 confirm	FLuc counter	others
CCc1ccc2c(COC(=O)C3CC(=O)N(CCc4ccccc4)C3)cc(=O)oc2c1 (stereo not drawn)	.	.	1	.	-9	9	.	.
O=C1c2[nH]nc(-c3ccccc3O)c2C(c2cccc(Cl)c2)N1Cc1ccco1 (stereo not drawn)	1	9	4	-17	29	24	.	.
CCCNC(=O)c1ccc(-c2nc3ccccc3s2)s1	22*	12	83*	70*	52*	.	68*	60*	PPC-1 tox=77*
Cc1nc2sc(-c3ccccc3)cc2c(=O)n1N	19*	80*	60*	47	94*	61*	77*	66*	PPC-1 tox=47
CCOC(=O)c1sc(-c2ccc(OC)cc2)cc1N	0	3	6	17	12	-83	.	.	PPC-1 tox=9
Cc1ccc(N(CC(=O)NC2CCCC2)C(=O)CNC(=O)c2cccs2)cc1C	-2	2	16	.	13	12	.	.
Cc1cc(C(=O)N/N=C/c2cccc([N+](=O)[O-])c2)c(C)n1-c1ccccc1	6	-6	39	15	-6	5	.	.
Cc1ccc(C(=O)Nc2ccc3ncccc3c2)cc1	50*	13	90*	.	94*	56*	71*	58*
Oc1ccc(O)c(C=NNC(=S)NC2CC3CC2C2C=CCC32)c1 (stereo not drawn)	.	.	28	.	2	-35	.	.
Cc1[nH]c(=O)[nH]c(=O)c1/C=C/C(=O)O	-3	22	6	1	13	13	.	.
COc1cc2c(cc1OC)[C@@H](NC(=O)C(C)C)[C@H](OCc1ccccc1)C2	.	.	-1	.	18	-15	.	.
COCCNC(=O)C(c1ccc(F)cc1)N(C(=O)CCC(=O)Nc1ccccn1)C1CCCCC1 (stereo not drawn)	0	-10	-13	.	8	3	.	.
Cc1cc(N2CCOCC2)n2ncc(-c3ccccc3)c2n1	51*	5	69*	48	86*	75*	67*	62*	PPC-1 tox=48
COc1ccccc1NC(=O)CN(Cc1ccco1)C(=O)c1ccc(N2CCCC2=O)cc1	.	.	9	.	15	3	.	.
COc1ccc(C(=O)/C=C/C(=O)N(Cc2ccccc2)C(C(=O)NC2CCCCC2)c2ccncc2)c(O)c1 (stereo not drawn)	3	-7	-5	11	10	5	.	.
Cc1cc[n+](-c2[nH]c(=O)sc2/C=N/N=C(\[O-])c2ccccc2)cc1C	18*	-1	3	8	-6	-30	-6	-14
COc1ccc(-c2cn3c(C)c(C(=O)NCCN4CCOCC4)sc3n2)cc1	73*	3	-3	15	33	-39	69*	-2
C/C(=N\Nc1nc2ccccc2[nH]1)c1ccc(N2CCOCC2)cc1	19*	-15	73*	71*	-21	-16	1	-12	PPC-1 tox=71*
CC(=O)NCCNC(=O)c1cccc(NS(=O)(=O)c2ccc3c(c2)OCCO3)c1	.	0	-4	.	5	-22	.	.
COc1ccc(O)c(C(=O)CC(=O)c2ccccc2)c1	24*	2	.	60*	.	.	8	-22	PPC-1 tox=58*
NC(=O)c1ccccc1N/C=C/C(=O)c1ccc(F)cc1	0	39	71*	63*	34	20	.	.	PPC-1 tox=58*
NC(=O)CSc1nc2ccccc2c(=O)n1Cc1ccco1	-2	-8	3	6	3	3	.	.
CN(C)S(=O)(=O)NCCNc1ccc(C(F)(F)F)cc1[N+](=O)[O-]	1	0	12	24	11	-25	.	.
CCOc1ccc2nc(-c3ccccc3)[nH]c2c1	19*	1	69*	48	44	-4	21*	13*	PPC-1 tox=56*
CCCOc1ccccc1/C=N/NC(=O)C1CC1	7	.	-9	.	-3	8	.	.
SMILES	HSP90 refold inh	Platelet DG rel	C8 TRAIL sens	PPC-1+TRAIL kill	TWEAK Fn14 block	TROY signal inh	HSP90 confirm	FLuc counter	others
Cc1cc(C)nc(SCCN2CCCCC2)n1	.	5	-1	.	1	0	.	.
COc1ccc(C/C(N)=N/OC(=O)c2cccc([N+](=O)[O-])c2)cc1	-2	3	12	19	-41	-2	.	.
CCCc1ccc(-c2cc(C(=O)N/N=C/c3ccc([N+](=O)[O-])o3)c3ccccc3n2)cc1	14	11	86*	77*	32	-20	.	.	PPC-1 tox=76*
Cc1cc(=O)[nH]c(N=N/C(=N/Nc2ccc(O)cc2)c2ccccc2)n1	1	?	0	12	-52	-80	.	.	PPC-1 tox=2
Cc1ccc(NC(=S)/C(=C(\[O-])c2ccc(C)c([N+](=O)[O-])c2)[n+]2ccccc2)cc1C	31*	7	.	-7	.	.	17*	-16
CC1CCCN(c2ccc3nc4ccccc4c(=O)n3n2)C1 (stereo not drawn)	36*	1	78*	83*	37	66*	60*	38*	PPC-1 tox=83*
O=C(CC[C@H]1O[C@@H](n2ccc(=O)[nH]c2=O)[C@H](O)[C@@H]1O)N[C@H](Cc1ccccc1)C(=O)NCC1CCCCC1	.	.	5	.	-8	10	.	.
Cc1ccc(C(=O)O/N=C(\N)c2ccccc2)c(Cl)c1	56*	68*	94*	81*	96*	82*	80*	87*	PPC-1 tox=80*
CCN(C(=O)COC(=O)c1cc2c(s1)CCCC2)c1c(N)n(Cc2ccccc2)c(=O)[nH]c1=O	.	.	-23	.	1	1	.	.
CC1CN(C(=O)c2ccc3c(c2)OCO3)CC(C)O1 (stereo not drawn)	4	-1	-5	-1	17	-8	.	.	PPC-1 tox=5
O=C(Nc1ccc2c(c1)OCCO2)c1ccccc1F	14	18	48	28	53*	8	.	.	PPC-1 tox=33
O=C(CCCc1ccccc1)c1ccc2c(c1)OCCO2	77*	6	87*	80*	102*	88*	97*	94*	PPC-1 tox=84*
Cc1ccc(-c2nc(N/N=C/c3ccncc3)c3ccccc3n2)cc1	47*	109*	92*	98*	76*	43	80*	56*	PPC-1 tox=98*
COc1cc(SC)ccc1C(=O)Nc1ccc(Cl)cn1	26*	6	90*	87*	91*	74*	90*	84*	PPC-1 tox=87*
O=C(O)c1ccc(S(=O)(=O)N2CCCCCCC2)cc1	.	.	-6	.	-6	3	.	.
O=C1CCCCC1C1(O)C(=O)Nc2ccccc21 (stereo not drawn)	.	.	27	.	21	-16	.	.
Cc1ccc(-c2cc(C(=O)N3CCCC3)no2)cc1	20*	-2	68*	66*	83*	50*	65*	52*	PPC-1 tox=68*
CN(C)c1cccc(C(=O)N/N=C/c2ccccc2F)c1	36*	.	79*	62*	89*	56*	73*	60*	PPC-1 tox=59*
CC(=NNC(=S)Nc1ccccc1Cl)c1ccccn1	.	.	7	.	4	-3	.	.
